# From PubChem BioAssay (NCATS)
# Unmarked numbers belong to inactive results. How the calls were made is not given here.
# Test system: HIV-1 nucleocapsid protein NCp7 (binding to TG oligonucleotide)
# Test: HIV Nucleocapsid (AID 346);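 further: potency is for inhibitors that block NC binding and lower polarization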
# Conditions: HIV-1 NC / fluorescein-TGTGTGTG probe, fluorescence polarization
# Procedure, shortened: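 NCp7 100 nM + fluorescein TG4xF 10 nM; Hepes pH 7.5/250mM NaCl/1uM ZnCl2/0.004% PEG 20000; 1 hr RT; FP, 45 s exposure; oligo-only wells as negative control.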
# Potency means the concentration at half of the fitted maximal effect.
row,SMILES,Potency
1,Cc1noc(C)c1C(=O)N1CCC2(CCN(Cc3ccncc3)CC2)CC1,> 20 µM
2,CN(Cc1ccco1)c1cc(-c2ccccc2Cl)ncn1,> 20 µM
3,COc1ccccc1CN1CC[C@@]2(CCCN(C(=O)c3cnccn3)C2)C1,> 20 µM
4,Cc1cccc(CNc2cc(-c3cccc(NS(C)(=O)=O)c3)ncn2)c1,> 20 µM
5,CNc1nc(-c2cccnc2)nc2ccccc12,> 20 µM
6,O=c1cnc2cnc(OCc3ccccc3)nc2n1Cc1ccc(F)cc1,> 20 µM
7,Cc1cnc(CNc2nc(-c3ccc4c(c3)OCO4)nc3ccccc23)cn1,> 20 µM
8,COc1ncc2ncc(=O)n(Cc3ccc(F)cc3)c2n1,> 20 µM
9,O=c1c(-c2cccs2)nc2cnc(N3CCOCC3)nc2n1-c1ccccc1,> 20 µM
10,COCCn1c(=O)c(-c2cccc(C#N)c2)nc2cnc(N3CCOCC3)nc21,> 20 µM
11,Cc1noc(C)c1-c1ccc2ncnc(NCc3cccnc3)c2c1,> 20 µM
12,O=C(c1cnccn1)N1CCC[C@@]2(CCN(c3ccccc3)C2)C1,> 20 µM
13,COCC(=O)N1CCC[C@@]2(CCN(C(=O)Nc3ccccc3)C2)C1,> 20 µM
14,Cc1cnc(CNc2ccnc(-c3cccc(C#N)c3)n2)cn1,> 20 µM
15,O=C(c1ccncc1)N1CCC[C@@]2(CCN(Cc3cc(C(F)(F)F)cc(C(F)(F)F)c3)C2)C1,> 20 µM
16,CC(C)NC(=O)N1CC2(CCN(S(=O)(=O)c3ccccc3)CC2)C1,> 20 µM
17,Cc1nc2cnc(N3CCOCC3)nc2n(C)c1=O,> 20 µM
18,COc1ccc(CNc2ccnc(-c3c(C)noc3C)n2)c(OC)c1,> 20 µM
19,N#CCCn1c(=O)c(-c2ccccc2)nc2cnc(Nc3ccccc3)nc21,> 20 µM
20,O=C(c1ccncc1)N1CCC2(CCN(Cc3nccs3)CC2)CC1,> 20 µM
21,Cc1nc2cnc(N(C)C)nc2n(-c2ccccc2)c1=O,> 4 µM
22,c1cn(-c2ccnc(-c3ccc4c(c3)OCO4)n2)cn1,> 20 µM
23,CN1CCN(c2ncc3nc(-c4cc(F)cc(F)c4)c(=O)n(Cc4cccs4)c3n2)CC1,> 20 µM
24,COc1cccc(Cn2c(=O)c(CCc3ccccc3)nc3cncnc32)c1,> 20 µM
